In PubChem BioAssay (NCATS):
“And” between values parts separate entries of the source, which are not always exact repeats. Identical values can stand only once. Results filed as inconclusive are left out. Unmarked numbers belong to inactive results. The source made the active and inactive calls. Calls follow the shape of the dose curve; as a rule, active = well fitted curve in the direction sought with a large enough effect; inconclusive = small, poorly fitted or top-dose-only effect, or another doubt; inactive = no such curve, though single readings can be large; an effect the other way counts as inactive or inconclusive.

Columns and labels:
[1] = target: Cellular tumor antigen p53 (Homo sapiens) (UniProt P04637); experiment: Primary qHTS for small molecule compounds that upregulate eGFP-tagged delta133p53alpha (in N-terminal) cells. (AID 2060322); conditions: NCI-H358 eGFP-delta133p53alpha fluorescence, 24 h; activation: stronger effect = higher value; also: nearly all actives have a fitted effect of over 75% in size;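 as to activation: cells pre-induced with doxycycline then dosed without doxycycline; series mostly up to about 56 µM; 0% = DMSO vehicle and 100% = reference activator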
Outline: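 NCI-H358 cells pre-induced 24 h with 10 ng/ml doxycycline for eGFP-delta133p53alpha, plated dox-free and exposed 24 h at 37C to titrated compounds. Fixed, Hoechst-stained; gated GFP peak intensity by laser scanning cytometry, normalized to DMSO (0%) and 57.5 uM 5-azacytidine (100%).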

[2] = BET inhibitor-based combinations targeting novel dependencies in MECOM-rearranged (r) AML: SET-2 cell line (AID 2202231); conditions: SET-2 AML cells viability, CellTiter-Glo luminescence, 48 h; viability: stronger effect = lower value, concentration not given here; also: nearly all actives have a fitted effect of over 35% in size;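 as to viability: plate controls were DMSO treated cells for no effect and wells without cells for full effect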
Outline: (§1)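 Luminescent ATP readout (CellTiter-Glo) after 48 hr drug exposure gives viability. Curves span 11 concentrations and are normalized to DMSO and empty wells. Activity is reported as area under the curve and its Z-transform within each cell line.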

[3] = BET inhibitor-based combinations targeting novel dependencies in MECOM-rearranged (r) AML: OCI-AML3 cell line (AID 2202232); conditions: Potency: OCI-AML3 viability; also: nearly all actives have a fitted effect of over 35% in size;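 as to viability (% of control): series mostly up to about 46 µM; plate controls were DMSO vehicle wells for no effect and wells without cells for full effect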
Outline: as §1

[4] = BET inhibitor-based combinations targeting novel dependencies in MECOM-rearranged (r) AML: MV-4-11 cell line (AID 2202233); also: nearly all actives have a fitted effect of over 45% in size;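 as to viability, % of control: plate controls were DMSO for no effect and blank wells for full effect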
Outline: (§2)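 Luminescent ATP readout (CellTiter-Glo, 15 min at room temperature) after 48 hr drug exposure gave viability. Dose-response curves, normalized to DMSO and empty-well controls, were summarized as area under the curve and its mean-centred Z-score.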

[5] = BET inhibitor-based combinations targeting novel dependencies in MECOM-rearranged (r) AML: HNT-34 cell line (AID 2202234); also: nearly all actives have a fitted effect of over 35% in size;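 as to viability (% of control): plate controls were vehicle wells for no effect and cell-free wells for full effect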
Outline: as §2

[6] = BET inhibitor-based combinations targeting novel dependencies in MECOM-rearranged (r) AML: UCSD-AML1 cell line (AID 2202235); also: nearly all actives have a fitted effect of over 40% in size;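 as to viability (% of control): series mostly up to about 46 µM; plate controls were DMSO vehicle wells for no effect and blank wells for full effect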
Outline: as §2

[7] = BET inhibitor-based combinations targeting novel dependencies in MECOM-rearranged (r) AML: AML-191 cell line (AID 2202236; also: nearly all actives have a fitted effect of over 35% in size;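 as to viability (% of control): plate controls were vehicle wells for no effect and wells without cells for full effect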)
Outline: as §1

[8] = BET inhibitor-based combinations targeting novel dependencies in MECOM-rearranged (r) AML: AML-194 cell line (AID 2202237; also: nearly all actives have a fitted effect of over 40% in size;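 as to viability (% of control): plate controls were vehicle wells for no effect and wells without cells for full effect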)
Outline: as §1
Potency is read from the fitted curve at half-maximal effect.

Cellular tumor antigen p53 (Homo sapiens), sequence (P04637 whole entry, looked up): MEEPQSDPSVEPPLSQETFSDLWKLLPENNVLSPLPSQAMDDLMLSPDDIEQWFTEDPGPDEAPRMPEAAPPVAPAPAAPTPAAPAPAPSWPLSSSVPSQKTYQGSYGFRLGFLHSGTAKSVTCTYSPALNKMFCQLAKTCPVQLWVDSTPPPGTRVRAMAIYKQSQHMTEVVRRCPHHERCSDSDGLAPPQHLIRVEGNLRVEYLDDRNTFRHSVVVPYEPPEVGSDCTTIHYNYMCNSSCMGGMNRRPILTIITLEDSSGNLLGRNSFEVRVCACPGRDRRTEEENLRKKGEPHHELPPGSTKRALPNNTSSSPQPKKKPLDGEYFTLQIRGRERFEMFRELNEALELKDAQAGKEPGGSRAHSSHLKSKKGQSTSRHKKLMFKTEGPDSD

| SMILES | activation [1] | viability [2] [%] | Potency [3] | Potency [4] | Potency [5] | Potency [6] | Potency [7] | Potency [8] | Potency [2] | Potency [1] | viability (% of control) [3] | viability, % of control [4] | viability (% of control) [5] | viability (% of control) [6] | viability (% of control) [7] | viability (% of control) [8] |
| --- | --- | --- | --- | --- | --- | --- | --- | --- | --- | --- | --- | --- | --- | --- | --- | --- |
| CC(=O)O[C@H]1C[C@@H]2CC[C@@H]3[C@H](CC[C@@]4(C)[C@H]3C[C@H]([N+]3(C)CCCCC3)[C@@H]4OC(C)=O)[C@@]2(C)C[C@@H]1N1CCCCC1 | 9.6% | 116 | inactive | inactive | inactive | inactive | inactive | inactive | – | – | – | – | – | – | – | – |
| COc1cccc2c1C(=O)c1c(O)c3c(c(O)c1C2=O)C[C@@](O)(C(=O)CO)C[C@@H]3O[C@H]1C[C@H](N)[C@@H](O)[C@H](C)O1 | -26.9% | – | 148 nM (active) | 37.2 nM (active) | 263 nM (active) | 132 nM (active) | 372 nM (active) | 417 nM (active) | 1180 nM (active) | – | – | – | – | – | – | – |
| COc1c(N2CCNC(C)C2)c(F)cc2c(=O)c(C(=O)O)cn(C3CC3)c12 (stereo unspecified) | 12.6% and 24.5% | 100 | inactive | inactive | inactive | inactive | inactive | inactive | – | – | – | – | – | – | – | – |
| C/C=C/C(=O)N(CC)c1ccccc1C | -2.82% | 107 | inactive | inactive | inactive | inactive | inactive | inactive | – | – | – | – | – | – | – | – |
| CC(C)C[C@H](NC(=O)CNC(=O)c1cc(Cl)ccc1Cl)B1OC(=O)CC(CC(=O)O)(C(=O)O)O1 (stereo partly specified) | – | – | 132 nM (active) | 132 nM (active) | 132 nM (active) | 166 nM (active) | 166 nM (active) | 186 nM (active) | 118 nM (active) | 9.68 µM (active) | – | – | – | – | – | – |
| NC(=O)c1ccc(-c2nc(-c3ccc4c(c3)OCO4)c(-c3ccccn3)[nH]2)cc1 | -10.5% | 112 | inactive | inactive | inactive | inactive | inactive | inactive | – | – | – | – | – | – | – | – |
| Nc1ccn(C[C@@H](CO)OCP(=O)(O)O)c(=O)n1 | -2.13% | 113 | – | – | – | – | – | – | – | – | 113% [at 8.46 µM] | 126% [at 8.46 µM] | 82.3% [at 8.46 µM] | 104% [at 8.46 µM] | 91.5% [at 8.46 µM] | 105% [at 8.46 µM] |
| O=C(O)c1cn(C2CC2)c2cc(N3CCNCC3)c(F)cc2c1=O | 6.67% | 109 | – | – | – | – | – | – | – | – | 109% [at 8.46 µM] | 112% [at 8.46 µM] | 97.3% [at 8.46 µM] | 101% [at 8.46 µM] | 102% [at 8.46 µM] | 113% [at 8.46 µM] |
| COC(=O)C1=C(C)NC(C)=C(C(=O)OCCCN2CCC(c3ccccc3)(c3ccccc3)CC2)C1c1cccc([N+](=O)[O-])c1 (stereo unspecified) | 2.93% | – | 29500 nM (active) | 10500 nM (active) | 18600 nM (active) | 14800 nM (active) | 26300 nM (active) | 20900 nM (active) | 18600 nM (active) | – | – | – | – | – | – | – |
| Cc1ccsc1C(=CCCN1CCC[C@@H](C(=O)O)C1)c1sccc1C | -19.8% | 112 | 468 nM (active) | inactive | inactive | inactive | inactive | inactive | – | – | – | – | – | – | – | – |
| CC(C)C[C@H](NC(=O)CNC(=O)c1cc(Cl)ccc1Cl)B(O)O | – | – | 118 nM (active) | 148 nM (active) | 132 nM (active) | 166 nM (active) | 166 nM (active) | 332 nM (active) | 105 nM (active) | 17.2 µM (active) | – | – | – | – | – | – |
| CN[C@H]1CCc2cc(OC)c(OC)c(OC)c2-c2ccc(OC)c(=O)cc21 | 7.86% | – | 93.4 nM (active) | 105 nM (active) | 83.3 nM (active) | 105 nM (active) | 105 nM (active) | 105 nM (active) | 186 nM (active) | – | – | – | – | – | – | – |
| Cc1nc(-c2ccc(OCC(C)C)c(C#N)c2)sc1C(=O)O | 4.32% and -8.37% | 109 | inactive | inactive | inactive | inactive | inactive | inactive | – | – | – | – | – | – | – | – |
| CC(=O)[C@H]1CC[C@H]2[C@@H]3CC=C4C[C@@H](O)CC[C@]4(C)[C@H]3CC[C@]12C | -3.95% and -16.2% | 112 | inactive | inactive | inactive | inactive | inactive | inactive | – | – | – | – | – | – | – | – |
| CC(C)C[C@H](NC(=O)[C@H](CCc1ccccc1)NC(=O)CN1CCOCC1)C(=O)N[C@@H](Cc1ccccc1)C(=O)N[C@@H](CC(C)C)C(=O)[C@@]1(C)CO1 | – | – | 20.9 nM (active) | 20.9 nM (active) | 23.5 nM (active) | 41.7 nM (active) | 52.5 nM (active) | 52.5 nM (active) | 83.3 nM (active) | 110 nM (active) and 273 nM (active) | – | – | – | – | – | – |
| O=C(NCCCCN1CCOCC1)c1cc2ccccc2o1 | 15.9% | 111 | inactive | inactive | inactive | inactive | inactive | inactive | – | – | – | – | – | – | – | – |
| O=c1[nH]c(=O)n(C2CCCO2)cc1F (stereo unspecified) | -1.88% | 111 | inactive | 20900 nM (active) | inactive | inactive | inactive | inactive | – | – | – | – | – | – | – | – |
